Laboratory results from publication PMC8384837, “Expanding the binding specificity for RNA recognition by a PUF domain”.

Legend:
Assay in all cases: yeast three-hybrid, YBZ-1, SC-Leu-His + 0.5 mM 3-AT, 4 days
Conditions in all cases: tags: N-Gal4 AD-HA kept; label: inside an RPR1-promoter hybrid RNA with tandem MS2 sites; ssRNA
[1] = molecular target: PUM1 PUF domain R8-IFM (Homo sapiens, UniProt Q14671 828-1176, N1122I;Y1123F;Q1126M)
Summary of the method: (§1)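 Pumilio-1 PUF domain libraries, randomized (NNK) at the three base-contacting residues of each repeat, were co-expressed with matching RNA elements from a centromeric plasmid in strain YBZ-1 (LexA–MS2 coat fusion, HIS3 reporter). Transformants were plated on SC-Leu (input) and SC-Leu-His + 0.5 mM 3-AT (selection) for four days, and repeat regions were PCR-amplified and Illumina-sequenced. The interaction score is the log2 change in variant frequency from input to selection, with pseudocount 1 where absent.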

[2] = molecular target: PUM1 PUF domain R8-VWR (Homo sapiens, UniProt Q14671 828-1176, N1122V;Y1123W;Q1126R)
Summary of the method: as §1

[3] = molecular target: PUM1 PUF domain R8-RHD (Homo sapiens, UniProt Q14671 828-1176, N1122R;Y1123H;Q1126D)
Summary of the method: as §1

[4] = molecular target: PUM1 PUF domain R5-FHC (Homo sapiens, UniProt Q14671 828-1176, C1007F;R1008H;Q1011C)
Summary of the method: as §1

[5] = molecular target: PUM1 PUF domain R4-DWV (Homo sapiens, UniProt Q14671 828-1176, N971D;H972W;Q975V)
Summary of the method: as §1

[6] = molecular target: T1, PUM1 PUF domain R6-RFA (Homo sapiens, UniProt Q14671 828-1176, N1043R;Y1044F;Q1047A)
T1 sequence: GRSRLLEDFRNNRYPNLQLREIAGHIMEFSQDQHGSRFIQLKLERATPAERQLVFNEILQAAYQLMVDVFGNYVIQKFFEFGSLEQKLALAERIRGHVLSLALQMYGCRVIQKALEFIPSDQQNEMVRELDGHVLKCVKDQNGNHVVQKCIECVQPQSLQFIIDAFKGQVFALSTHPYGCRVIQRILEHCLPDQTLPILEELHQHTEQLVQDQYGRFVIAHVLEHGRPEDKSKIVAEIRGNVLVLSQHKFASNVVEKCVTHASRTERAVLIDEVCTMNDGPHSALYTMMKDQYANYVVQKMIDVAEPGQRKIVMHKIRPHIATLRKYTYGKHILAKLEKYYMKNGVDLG
Summary of the method: as §1

[7] = molecular target: PUM1 PUF domain R3-MYH (Homo sapiens, UniProt Q14671 828-1176, C935M;R936Y;Q939H)
Summary of the method: as §1

[8] = molecular target: PUM1 PUF domain R3-VWP (Homo sapiens, UniProt Q14671 828-1176, C935V;R936W;Q939P)
Summary of the method: as §1

[9] = molecular target: PUM1 PUF domain R2-NRW (Homo sapiens, UniProt Q14671 828-1176, Y900R;Q903W)
Summary of the method: as §1

[10] = molecular target: PUM1 PUF domain R4-GQS (Homo sapiens, UniProt Q14671 828-1176, N971G;H972Q;Q975S)
Summary of the method: as §1

[11] = molecular target: PUM1 PUF domain R5-GLR (Homo sapiens, UniProt Q14671 828-1176, C1007G;R1008L;Q1011R)
Summary of the method: as §1

[12] = molecular target: PUM1 PUF domain R4-EFD (Homo sapiens, UniProt Q14671 828-1176, N971E;H972F;Q975D)
Summary of the method: as §1

[13] = molecular target: PUM1 PUF domain R1-KSV (Homo sapiens, UniProt Q14671 828-1176, S863K;R864S;Q867V)
Summary of the method: as §1

[14] = molecular target: PUM1 PUF domain R2-AKP (Homo sapiens, UniProt Q14671 828-1176, N899A;Y900K;Q903P)
Summary of the method: as §1

[15] = molecular target: PUM1 PUF domain R7-KFW (Homo sapiens, UniProt Q14671 828-1176, S1079K;N1080F;E1083W)
Summary of the method: as §1

Sequence: GGCUAGAACUAGUGGAUCCCCCGGCGCCCGGCGGCUCGAGCCCGGGUAAGCGUAAAUAGUCUGCAUGCCGCCGGGCGCCAUGCCUGCAGGUCGACUCUAGAAAACAUG
- binding signal [1]: 2.25 log2 enrichment (interaction score)
- binding signal [2]: 4.44 log2 enrichment (interaction score)
- binding signal [3]: 5.28 log2 enrichment (interaction score)

Sequence: GGCUAGAACUAGUGGAUCCCCCGGCGCCCGGCGGCUCGAGCCCGGGUAAGUGUGAAUAGUCUGCAUGCCGCCGGGCGCCAUGCCUGCAGGUCGACUCUAGAAAACAUG
- binding signal [4]: 3.55 log2 enrichment (interaction score)

Sequence: GGCUAGAACUAGUGGAUCCCCCGGCGCCCGGCGGCUCGAGCCCGGGUAAGUGUAUAUAGUCUGCAUGCCGCCGGGCGCCAUGCCUGCAGGUCGACUCUAGAAAACAUG
- binding signal [5]: 6.48 log2 enrichment (interaction score)

Sequence: GGCUAGAACUAGUGGAUCCCCCGGCGCCCGGCGGCUCGAGCCCGGGUAAGUGAAAAUAGUCUGCAUGCCGCCGGGCGCCAUGCCUGCAGGUCGACUCUAGAAAACAUG
- binding signal [6]: 1.03 log2 enrichment (interaction score)

Sequence: GGCUAGAACUAGUGGAUCCCCCGGCGCCCGGCGGCUCGAGCCCGGGUAAGUGUAAAUAGUCUGCAUGCCGCCGGGCGCCAUGCCUGCAGGUCGACUCUAGAAAACAUG
- binding signal [7]: 3.93 log2 enrichment (interaction score)
- binding signal [2]: 4.37 log2 enrichment (interaction score)
- binding signal [8]: 7.08 log2 enrichment (interaction score)
- binding signal [9]: 6.69 log2 enrichment (interaction score)
- binding signal [6]: 4.04 log2 enrichment (interaction score)
- binding signal [10]: 2.47 log2 enrichment (interaction score)
- binding signal [11]: 1.61 log2 enrichment (interaction score)
- binding signal [12]: 2.17 log2 enrichment (interaction score)

Sequence: GGCUAGAACUAGUGGAUCCCCCGGCGCCCGGCGGCUCGAGCCCGGGUAAGUGUAAAUUGUCUGCAUGCCGCCGGGCGCCAUGCCUGCAGGUCGACUCUAGAAAACAUG
- binding signal [13]: 2.75 log2 enrichment (interaction score)

Sequence: GGCUAGAACUAGUGGAUCCCCCGGCGCCCGGCGGCUCGAGCCCGGGUAAGUGUAAAGAGUCUGCAUGCCGCCGGGCGCCAUGCCUGCAGGUCGACUCUAGAAAACAUG
- binding signal [14]: 3.58 log2 enrichment (interaction score)

Sequence: GGCUAGAACUAGUGGAUCCCCCGGCGCCCGGCGGCUCGAGCCCGGGUAAGUCUAAAUAGUCUGCAUGCCGCCGGGCGCCAUGCCUGCAGGUCGACUCUAGAAAACAUG
- binding signal [15]: 3.75 log2 enrichment (interaction score)
